Screening results as filed in PubChem BioAssay.
A selection: hits, their analogues and other compounds. The true share with any hit is near 3.6%.
mHTT-CaM PPI inh: inhibitors of human mutant huntingtin-calmodulin interaction | AID 1671202 | AlphaScreen His-mHTT/GST-CaM binding, luminescence | 3.6% of 190,000 active | P42858 | inhibition, % at 15 µM;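 note: 0% = both proteins with DMSO and 100% = one protein alone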
Target sequence (P42858 whole entry, looked up, stated change not applied): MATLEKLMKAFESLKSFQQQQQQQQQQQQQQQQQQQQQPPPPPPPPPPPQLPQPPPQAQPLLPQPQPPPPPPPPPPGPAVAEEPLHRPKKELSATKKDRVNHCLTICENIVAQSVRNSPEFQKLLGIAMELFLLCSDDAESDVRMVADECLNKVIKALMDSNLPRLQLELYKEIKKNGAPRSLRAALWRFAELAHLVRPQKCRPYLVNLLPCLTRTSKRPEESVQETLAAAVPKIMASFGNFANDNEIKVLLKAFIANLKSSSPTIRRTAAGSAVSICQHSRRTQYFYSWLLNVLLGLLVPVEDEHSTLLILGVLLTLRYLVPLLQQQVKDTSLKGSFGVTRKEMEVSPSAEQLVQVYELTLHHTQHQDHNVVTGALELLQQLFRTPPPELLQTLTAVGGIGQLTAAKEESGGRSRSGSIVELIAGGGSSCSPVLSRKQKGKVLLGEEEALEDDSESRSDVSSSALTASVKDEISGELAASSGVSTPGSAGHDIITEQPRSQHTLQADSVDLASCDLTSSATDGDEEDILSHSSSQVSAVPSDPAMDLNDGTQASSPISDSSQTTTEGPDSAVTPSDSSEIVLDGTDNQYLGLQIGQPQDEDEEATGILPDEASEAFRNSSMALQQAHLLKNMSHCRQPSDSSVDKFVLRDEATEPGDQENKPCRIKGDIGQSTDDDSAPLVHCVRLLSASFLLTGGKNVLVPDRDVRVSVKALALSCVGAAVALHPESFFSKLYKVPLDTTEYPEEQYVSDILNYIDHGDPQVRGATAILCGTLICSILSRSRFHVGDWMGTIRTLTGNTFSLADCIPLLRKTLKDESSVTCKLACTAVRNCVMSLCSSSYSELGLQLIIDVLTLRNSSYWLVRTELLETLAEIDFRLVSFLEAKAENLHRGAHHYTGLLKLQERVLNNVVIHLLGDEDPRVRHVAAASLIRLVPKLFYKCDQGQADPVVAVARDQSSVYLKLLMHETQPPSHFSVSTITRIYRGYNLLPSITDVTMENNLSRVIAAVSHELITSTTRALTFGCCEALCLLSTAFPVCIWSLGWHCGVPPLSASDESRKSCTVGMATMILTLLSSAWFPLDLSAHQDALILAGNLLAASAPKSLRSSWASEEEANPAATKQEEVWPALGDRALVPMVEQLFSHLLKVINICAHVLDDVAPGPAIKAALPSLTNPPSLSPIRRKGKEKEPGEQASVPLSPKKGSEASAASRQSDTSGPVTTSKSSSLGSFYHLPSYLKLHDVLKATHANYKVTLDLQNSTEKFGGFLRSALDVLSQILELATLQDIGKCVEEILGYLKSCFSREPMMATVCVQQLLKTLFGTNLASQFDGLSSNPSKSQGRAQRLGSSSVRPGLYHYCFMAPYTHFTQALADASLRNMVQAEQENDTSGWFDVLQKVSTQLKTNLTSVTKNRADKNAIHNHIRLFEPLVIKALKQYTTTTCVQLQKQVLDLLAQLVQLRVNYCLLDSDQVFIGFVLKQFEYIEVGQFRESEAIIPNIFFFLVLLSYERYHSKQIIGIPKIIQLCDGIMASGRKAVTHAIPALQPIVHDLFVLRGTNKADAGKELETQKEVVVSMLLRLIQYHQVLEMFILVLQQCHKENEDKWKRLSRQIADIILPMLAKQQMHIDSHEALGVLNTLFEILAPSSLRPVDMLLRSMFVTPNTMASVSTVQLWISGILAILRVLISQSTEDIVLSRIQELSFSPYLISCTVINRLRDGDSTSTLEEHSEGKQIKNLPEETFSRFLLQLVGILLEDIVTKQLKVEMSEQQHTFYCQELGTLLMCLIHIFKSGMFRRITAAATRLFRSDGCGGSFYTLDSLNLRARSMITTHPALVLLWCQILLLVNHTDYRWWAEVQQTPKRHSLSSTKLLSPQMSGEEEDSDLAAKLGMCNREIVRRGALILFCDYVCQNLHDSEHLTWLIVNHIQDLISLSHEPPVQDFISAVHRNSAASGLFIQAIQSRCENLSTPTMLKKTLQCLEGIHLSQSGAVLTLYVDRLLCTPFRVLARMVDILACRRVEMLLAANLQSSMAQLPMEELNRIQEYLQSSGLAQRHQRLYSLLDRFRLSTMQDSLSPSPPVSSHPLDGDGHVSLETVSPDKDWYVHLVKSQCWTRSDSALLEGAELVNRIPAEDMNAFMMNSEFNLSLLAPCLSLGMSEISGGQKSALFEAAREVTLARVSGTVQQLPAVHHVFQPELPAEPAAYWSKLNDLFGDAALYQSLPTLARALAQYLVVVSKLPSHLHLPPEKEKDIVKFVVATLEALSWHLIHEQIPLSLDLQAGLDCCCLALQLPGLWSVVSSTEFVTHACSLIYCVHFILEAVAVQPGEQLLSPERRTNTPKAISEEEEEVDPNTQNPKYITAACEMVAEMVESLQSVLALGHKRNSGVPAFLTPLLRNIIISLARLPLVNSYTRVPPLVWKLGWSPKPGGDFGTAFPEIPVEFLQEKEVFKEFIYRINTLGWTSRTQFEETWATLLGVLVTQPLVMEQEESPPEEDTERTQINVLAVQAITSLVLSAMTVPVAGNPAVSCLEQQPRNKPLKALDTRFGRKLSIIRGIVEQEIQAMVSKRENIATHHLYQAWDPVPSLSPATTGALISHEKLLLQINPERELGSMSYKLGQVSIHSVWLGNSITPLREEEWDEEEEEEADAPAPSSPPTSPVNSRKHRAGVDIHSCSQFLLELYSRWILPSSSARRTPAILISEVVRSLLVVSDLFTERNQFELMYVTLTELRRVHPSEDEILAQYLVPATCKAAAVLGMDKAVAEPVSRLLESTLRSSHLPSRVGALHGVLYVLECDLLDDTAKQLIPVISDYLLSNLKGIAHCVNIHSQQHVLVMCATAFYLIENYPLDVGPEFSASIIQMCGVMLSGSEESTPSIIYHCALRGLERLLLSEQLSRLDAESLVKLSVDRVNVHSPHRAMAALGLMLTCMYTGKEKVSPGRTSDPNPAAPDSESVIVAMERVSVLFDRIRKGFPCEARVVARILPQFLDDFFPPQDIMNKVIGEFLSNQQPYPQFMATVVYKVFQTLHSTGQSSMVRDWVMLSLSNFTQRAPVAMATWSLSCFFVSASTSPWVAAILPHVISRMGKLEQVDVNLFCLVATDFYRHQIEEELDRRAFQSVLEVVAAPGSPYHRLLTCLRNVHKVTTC
Pf apPOL block: Pf-apPOL DNA polymerase inhibition; inhibition, % at 10 µM; 0.25% of 210,000 active; AID 1794808; Recombinant Pf-apPOL, molecular beacon fluorescence, 1.5 h
Active calls of the source: *; · = no result given. Cut-off read from the data, not from the text of the source: active = inhibition above about 50%; inactive = the rest.

SMILES	mHTT-CaM PPI inh	Pf apPOL block
Cc1cccc(N=c2scc(-c3ccc(F)cc3)n2CCO)c1	65*	-2
Cc1cccc(NC(=O)N2CCCC(CCC(=O)NCc3cccc(C(F)(F)F)c3)C2)c1 (centres undefined)	0	-4
COCCn1cc2c3c(cccc31)CN(C(=O)c1ccccc1Br)CC2	69*	-7
O=C(Nc1c2c(nn1-c1ccc(F)cc1)CSC2)c1ccco1	79*	-7
Cc1c(C=O)c(C=O)c(C)n1-c1ccc(N(C)C)cc1	4	-4
Cc1cccc(NS(=O)(=O)c2ccc(C)c([N+](=O)[O-])c2)n1	-6	3
CC(=O)n1cc(/C=C2\C(=O)NC(=O)N(c3ccc(Cl)cc3)C2=O)c2ccccc21	26	-2
COc1ccc(C2C3=C(CCCC3=O)Nc3nc(-c4cccc(Cl)c4)nn32)cc1OC (centres undefined)	18	-6
COC(=O)c1ccc(Oc2coc3c4c(ccc3c2=O)OCN(Cc2ccccn2)C4)cc1	100*	-36
COc1ccc(CNC(=O)c2ccn3c(-c4ccc(F)cc4)nnc3c2)cc1	-2	-1
Oc1oc(-c2ccc(Cl)cc2)nc1C=Nc1ccc(Cl)cn1	-1	62*
Oc1ccccc1C(Nc1ccccn1)c1ccc2cccnc2c1O (centres undefined)	100*	-10
CCCN(CCC)C(=O)c1c[nH]c2ccc(S(=O)(=O)N(C)c3ccccc3C)cc2c1=O	16	-8
Cc1cccc2oc(-c3cc(N=Cc4ccc([N+](=O)[O-])cc4)ccc3O)nc12	12	59*
CC12CC3CC(C)(C1)CC(c1ccc(O)cc1)(C3)C2	65*	3
O=C1C2CCCCC2C(=O)N1CNc1ccc(F)cc1 (centres undefined)	-6	-1
Nc1cccc(-c2nc3ccc(-c4ccc5nc(-c6cccc(N)c6)[nH]c5c4)cc3[nH]2)c1	97*	-6
O=C(NCC1CC(=O)N(Cc2ccc(F)cc2)C1)Nc1ccccc1C(F)(F)F (centres undefined)	-11	-1
COc1cccc2cc(C(=O)Nc3sc(-c4ccccc4)cc3C(N)=O)oc12	-36	0
CCc1ccc(S(=O)(=O)N2CCC(c3nc4cccnc4n3C)C2)cc1 (centres undefined)	-3	-6
C=CCc1ccccc1OCC(O)CN1CCN(c2ccccc2)CC1 (centres undefined)	74*	-1
COc1ccc(-c2nnc(-c3ccc(OC)cc3)nn2)cc1	1	-2
C[n+]1ccc(/C=C/c2ccccc2F)c2ccccc21	6	-4
O=[N+]([O-])c1ccc(NCCc2nc3ccccc3[nH]2)c(Cl)c1	15	-2
COc1ccc(C(=O)Nc2ccccc2C(=O)Nc2ccccc2C(=O)O)cc1	84*	-7
SMILES	mHTT-CaM PPI inh	Pf apPOL block
O=C1OC(c2ccccc2Br)=N/C1=C\c1ccc(Br)o1	9	-1
COc1ccc(-c2c(C#N)c(N)nc3sc(C(=O)c4ccc(C)cc4)c(N)c23)cc1	-3	-1
CCCCc1ccc(C2=N/C(=C/c3ccc4c(c3)OCO4)C(=O)O2)cc1	-11	-5
COc1cc(-c2cc(OC)c3c(C)oc(C)c3c(=O)c2)ccc1O	35	-3
Cc1ccc(C2=NN(C(=O)CN3CCOCC3)C(c3cc(C)ccc3C)C2)c(C)c1 (centres undefined)	65*	-2
Cc1noc(C)c1CCC(=O)Nc1cccc(-c2ccc(N3CCCC3)nn2)c1	27	-8
CCC(=O)NCCc1csc(C2CCN(C(=O)CC3CCCCC3)CC2)n1	0	-2
O=C1CCC[C@@H]2C[C@@]3(C[C@@H]4CCN1[C@H]24)Nc1cc(Cl)c(Cl)cc1NC3=NCc1ccccc1	98*	-5
COc1ccc2c(c1)C(c1ccc3c(c1)OCO3)CC(=O)O2 (centres undefined)	33	-1
COC(=O)c1ccc(C=C2Oc3cc(OS(C)(=O)=O)ccc3C2=O)cc1	0	-2
COc1ccc(C2=NC3(CCN(C(C)=O)CC3)NC(c3cc(Cl)ccc3O)C2)cc1 (centres undefined)	99*	-4
Cn1cccc1C(CNC(=O)C(=O)NCc1ccc2c(c1)OCO2)N1CCOCC1 (centres undefined)	-1	-10
O=C(O)c1cc2ncccn2n1	-1	52*
COc1cc(NC(=O)c2cc([N+](=O)[O-])ccc2Cl)ccc1NC(=O)c1cc2ccccc2o1	12	-1
COc1ccc(OC)c(Nc2ncc3c(n2)CCN(Cc2cccc(F)c2F)C3)c1	17	-2
